Measurements: PubChem BioAssay AID624125 (The Scripps Research Institute Molecular Screening Center, 2012)
Values joined by “and” are separate entries in the source; they are usually repeats but may differ in a detail not shown here. Identical values can stand only once. About 2,600 (0.72%) of roughly 360,000 compounds were called active.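 Rule for the calls: active = inhibition above its plate's cutoff, the mean inhibition of sample wells plus 3 SD (cut at about 27% in these data); inactive = the rest.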 This excerpt belongs to a sample that is enriched for actives. Where a structure was tested more than once in an assay, its records may differ in their call.

target: Muscarinic acetylcholine receptor M4 (Homo sapiens) (UniProt P08173); test: human M4 muscarinic receptor antagonists, primary screen, CHO cells, Fluo-8 calcium fluorescence (AID 624125); settings: CHO-hM4 cells, ACh EC80, Fluo-8 calcium fluorescence; at 3 µM; stronger effect = higher value;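 note: 0% = acetylcholine EC80 with DMSO and 100% = DMSO without agonist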
Sequence (P08173 whole entry, looked up): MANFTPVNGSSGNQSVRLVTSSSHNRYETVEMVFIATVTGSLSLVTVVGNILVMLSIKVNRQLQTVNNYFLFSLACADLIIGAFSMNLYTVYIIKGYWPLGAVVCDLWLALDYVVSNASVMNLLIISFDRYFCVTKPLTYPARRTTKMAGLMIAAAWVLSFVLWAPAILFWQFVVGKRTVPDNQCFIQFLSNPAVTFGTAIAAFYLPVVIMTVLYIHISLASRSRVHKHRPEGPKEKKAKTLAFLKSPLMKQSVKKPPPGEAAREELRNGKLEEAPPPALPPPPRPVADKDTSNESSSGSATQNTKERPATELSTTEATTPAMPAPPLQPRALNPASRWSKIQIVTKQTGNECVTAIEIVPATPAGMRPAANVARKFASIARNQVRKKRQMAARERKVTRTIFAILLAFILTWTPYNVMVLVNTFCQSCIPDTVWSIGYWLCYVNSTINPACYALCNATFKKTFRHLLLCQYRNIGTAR

| Compound | inhibition |
| --- | --- |
| O=C(O)C(c1ccccc1)C1(O)CCCCC1 (centres undefined) | -13.2% (inactive) |
| CCOc1ccc(N(CC)S(=O)(=O)c2cccc3nsnc23)cc1 | 4.82% (inactive) |
| O=S1(=O)CCN(Cc2ccccc2)CC1 | -1.75% (inactive) |
| CC1CCCN(c2ccc(C(=O)NCCc3ccccc3)cn2)C1 (centres undefined) | -4.49% (inactive) |
| Cn1cnnc1Sc1ccc(CN2CCN(C3CCCC3)C(CCO)C2)o1 (centres undefined) | 42.6% (active) |
| CN(C(=O)CN(CCO)CC(=O)N(C)C(C)(C)Cc1ccccc1)C(C)(C)Cc1ccccc1 | 28.1% (active) |
| Cc1ccc(C(=O)OCC(=O)NC(=O)Cc2ccccc2)c(O)c1 | 3.16% (inactive) |
| CCN(CC)P(=O)(C(NC(=O)OC)C(F)(F)C(F)(F)C(F)(F)C(F)F)N(CC)CC (centres undefined) | 2.64% (inactive) |
| CC1Cc2[nH][nH]c(=O)c2C(C2CCCC2)O1 (centres undefined) | 3.85% (inactive) |
| OCCC1CN(Cc2ccc3nsnc3c2)CCN1C1CCCCC1 (centres undefined) | 26.8% (active) |
| CN(CC#CCC(c1ccccc1)c1ccccc1)C(C)(C)C | 78.5% (active) |
| CCOc1ccccc1NC(=S)C(=C([O-])c1ccc2c(c1)OCCO2)[n+]1ccc(CC)cc1 | -1.01% (inactive) |
| CC(C)(C)C(=O)/C(C#N)=C/c1ccc(O)cc1 | 3.63% (inactive) |
| CO/N=C(\C(=O)N[C@@H]1C(=O)N2C(C(=O)O)=C(COC(C)=O)CS[C@H]12)c1csc(N)n1 (stereo in doubt) | -6.4% (inactive) and 79.2% (active) and 82.7% (active) |
| O=C(Nn1cnc2ccccc2c1=O)c1ccc(F)cc1Cl | 0.01% (inactive) |
| O=C(CNS(=O)(=O)c1ccc2c(c1)OCCCO2)N1CCN(c2ccc(F)cc2)CC1 | -7.25% (inactive) |
| O=C(c1cccs1)C1C(c2ccc(Br)cc2)NC(=S)NC1(O)C(F)(F)F (centres undefined) | 77.3% (active) |
| O=C1C(Cl)=C(Oc2ccccc2)C(=O)c2ccccc21 | 43.5% (active) |
| C=CCOC(=O)C1=C(C)N=C2SCCC(=O)N2C1/C=C/c1ccccc1OC (centres undefined) | 1.49% (inactive) |
| COc1cc(C(=O)NCc2ccc(-n3cccc3)cc2)cc(OC)c1OC | 9.05% (inactive) |
| Cc1ccc(C)c(NC(=O)C(OC(=O)c2ccc(C)s2)c2ccccc2)c1 (centres undefined) | -13.1% (inactive) |
| CN(C)c1ccc(CSc2ccccc2)cc1 | -16.2% (inactive) |
| COC(=O)/C(=C1\Oc2ccc(C(C)(C)C)cc2S1)C(F)(F)F | -0.07% (inactive) |

| Compound | inhibition |
| --- | --- |
| CC(C)C(NS(=O)(=O)c1cccs1)C(=O)Nc1nc(C(C)(C)C)cs1 (centres undefined) | -1.31% (inactive) |
| CCN1CCN(C(=O)c2ccc(CN(c3ccc(C)c(C)c3)S(C)(=O)=O)cc2)CC1 | -4.91% (inactive) |
| COc1ccc(-c2onc3ccc(C(C)=O)cc23)cc1 | -10.7% (inactive) |
| COc1ccc(CC2(CO)CCN(Cc3cnn(C)c3)CC2)cc1 | -5.66% (inactive) |
| CC(C)(C)NC(=O)COc1ccc(CNc2ccc3[nH]c(=O)[nH]c3c2)cc1 | -1.92% (inactive) |
| CC12CN(Cc3ccccc3)CC(C)(CN(Cc3ccccc3)C1)C2=NO | 31.4% (active) |
| COc1ccccc1NC(=O)COC(=O)Cc1ccc(S(=O)(=O)N2CCCCC2)s1 | -3.41% (inactive) |
| O=C(c1ccccc1)C(O)(CN1CCCCC1)c1ccccc1 (centres undefined) | 5.71% (inactive) |
| CCN(CC)c1ccc(/C=N/NC(=O)c2cnccn2)c(O)c1 | 33.1% (active) |
| CN1CCN(C2Cc3ccc(Cl)cc3Sc3ccc(F)cc32)CC1 (centres undefined) | 38.1% (active) |
| Cc1nc(N)c(Br)c(C)c1Br | -2.18% (inactive) |
| CCS(=O)(=O)c1ccc2c(c1)N(S(=O)(=O)c1ccccc1)CC(C(=O)O)O2 (centres undefined) | 0.74% (inactive) |
| O=C(OCc1nnc(-c2ccccc2)o1)c1ccc2c(c1)C(=O)N(CCc1ccccc1)C2=O | -2.43% (inactive) |
| C[C@H]1CN([C@@H](C)CO)C(=O)CCCn2nncc2CO[C@@H]1CN(C)S(=O)(=O)c1cccc(C#N)c1 | -12.9% (inactive) |
| CCOC(=O)[C@H]1[C@H]2COc3ccccc3[C@@H]2N2C(=O)CN(Cc3ccccc3)C(=O)[C@@]12C | -1.92% (inactive) |
| C=CCNC(=S)/N=c1/ccccn1Cc1ccccc1 | 11.8% (inactive) |
| COc1ccccc1C(CNC(=O)c1cccc(S(=O)(=O)Nc2ccc(F)cc2)c1)N(C)C (centres undefined) | 48.7% (active) |
| Cn1c(CC(=O)Nc2ccc(F)cc2)nnc1SCC(=O)NC1CCCCC1 | -3.82% (inactive) |
| COc1ccc(COC(=O)c2n[nH]c3ccccc23)cc1F | 3.64% (inactive) |
| CN(C)CCOC1c2ccccc2-c2ccccc21 | 3.09% (inactive) |
| O=C(CN1CCN(Cc2ccccc2)CC1)NC(c1ccccc1)c1ccccc1 | 44.7% (active) |
| CCCCNC(=O)N1CCN(S(C)(=O)=O)CC1 | 10.9% (inactive) |
| CC1O[C@@H](OC2C(O)C(C)O[C@H](OC(=O)[C@]34CCC(C)(C)C[C@H]3C3=CCC5[C@@]6(C)CC(O)C(O[C@@H]7OC(CO)C(O)[C@@H](O)[C@@H]7O)[C@@](C)(C(=O)O)C6CC[C@@]5(C)[C@]3(CO)CC4)C2O[C@H]2OC(C)[C@@H](O[C@@H]3OCC(O[C@@H]4OC(CO)C(O)[C@H](O)C4O)[C@@H](O)[C@@H]3O)[C@H](O)C2O)C(O)C(O)C1O (some centres undefined) | 4.49% (inactive) |

| Compound | inhibition |
| --- | --- |
| O=C(O)C(=Cc1ccccc1[N+](=O)[O-])c1ccccc1 | -15.2% (inactive) |
| C=CC1=C(C(=O)O)N2C(=O)[C@@H](NC(=O)/C(=N/OCC(=O)O)c3csc(N)n3)[C@H]2SC1 | -12.2% (inactive) |
| COC(=O)c1ccc2nc(-c3ccccc3)c(Cc3ccc(OC)cc3C)n2c1 | 11.4% (inactive) |
| O=C(OC1CC2CC1[C@H]1CCCCN1C2=O)N1CCOCC1 (some centres undefined) | -3.15% (inactive) |
| Cc1cccc2cc3c(N)c(C(=O)N4CCCc5ccccc54)sc3nc12 | 26.9% (active) |
| CCN1/C(=C\c2ccc3ccccc3[n+]2CC)Sc2cc(C)ccc21 | 34% (active) |
| CC(C)(C)NC(=O)/C(=C/c1cccnc1)NC(=O)c1ccco1 | -1.31% (inactive) |
| CC1CCc2sc(C(=O)N/N=C/C3CCCCC3)cc2C1 (centres undefined) | -5.14% (inactive) |
| CC(C)[C@@H]1COC(c2cccc(C3=N[C@H](C(C)C)CO3)c2)=N1 | 7.38% (inactive) |
| Cc1ccc(S(=O)(=O)N2CCCCC2)cc1NC(=O)CCNC(=O)c1ccccc1Cl | -5.04% (inactive) |
| CCC(CC)C(C(=O)NC1CCCC1)N1CCN(c2cc(C)nc3ccccc23)CC1 (centres undefined) | -16.6% (inactive) |
| Cc1nc2c(OCc3ccc(Cl)cc3Cl)cccn2c1N(C)CC1CC1 | 38% (active) |
| CC(=O)OC(COc1ccc(F)cc1)Cn1cnc2ccccc21 (centres undefined) | 11.2% (inactive) |
| COc1cccc(CNc2nc(NCc3cccs3)nc3ccsc23)c1 | 48.6% (active) |
| Cc1cccc(C)c1Nc1nnc(SCC(=O)NCCCN2CCCC2=O)s1 | -0.57% (inactive) |
| CCCC[C@@H]1CN=C(N)N1CCc1cc(C(F)(F)F)cc(C(F)(F)F)c1 | 31.9% (active) |
| Cc1cc(=O)oc2cc(NC(=O)C3CC(=O)N(Cc4ccccc4)C3)ccc12 (centres undefined) | -0.59% (inactive) |
| CC(C)c1ccc(OCC(O)CN2CCN(c3ccccn3)CC2)cc1 (centres undefined) | -9.52% (inactive) |
| Cc1ccc(-c2ccc(=O)n(Cc3ccc(F)cc3Cl)n2)cc1 | 0.63% (inactive) |
| Cn1c2c(c(=O)n(C)c1=O)C1c3ccccc3OCC1C(C)(C)O2 (centres undefined) | -10.5% (inactive) |
| CCCOCC(O)CC(CC)C(=O)NNC(=S)Nc1ccccc1 (centres undefined) | -8.64% (inactive) |
| COc1cccc(CNn2cn[nH]c2=S)c1OCc1ccccc1 | -1.76% (inactive) |
| O=C(Nc1ccccc1C(=O)N1CCOCC1)c1ccc(Cl)cc1 | -14.3% (inactive) |

| Compound | inhibition |
| --- | --- |
| CN(C(=O)CSc1nnc(-c2ccc(C(C)(C)C)cc2)n1C)C1CCS(=O)(=O)C1 (centres undefined) | 0.43% (inactive) |
| CCCOc1ccc(F)cc1-c1cc(C(=O)NCc2ccc(F)cc2)[nH]n1 | -9.17% (inactive) |
| CCOCCCN1C(=O)CN(C2CCCCC2)C(=O)C1c1ccc(OCC)c(OC)c1 (centres undefined) | 5.54% (inactive) |
| CN(CC1CCCN(CCc2cccc(C(F)(F)F)c2)C1)C(=O)c1ccc2nc[nH]c2c1 (centres undefined) | 41% (active) |
| Nc1ccc(SCCN2C(=O)c3ccccc3C2=O)cc1 | 2.61% (inactive) |
| Cc1ccc(C2Nc3ccccc3C(=O)N2CCN2CCNC2=O)cc1 (centres undefined) | -5.69% (inactive) |
| O=C(Nc1ccc(F)cc1)C1CCN(C(=O)c2ccc([N+](=O)[O-])cc2)CC1 | -7.19% (inactive) |
| O=[N+]([O-])c1ccc(CN2CC(N3CC=CC3)CS2(=O)=O)cc1 (centres undefined) | -1.16% (inactive) |
| OCC1(CCc2ccccc2)CCN(Cc2ccc3nsnc3c2)CC1 | 8.32% (inactive) |
| CCCCC[C@@H]1C=C(C(=O)OCC)[C@H](c2ccccc2)N1S(=O)(=O)c1ccc(C)cc1 | -11.2% (inactive) |
| c1ccc2cc3[nH]c(CN4CCCCC4)nc3cc2c1 | -0.37% (inactive) |
| O=C1Nc2c(Br)cc(Br)cc2C1(O)N1CCOCC1 (centres undefined) | -12% (inactive) |
| O=C(/C=C/[C@H]1O[C@@H](n2ccc(=O)[nH]c2=O)[C@H](O)[C@@H]1O)NCc1ccccn1 | -0.74% (inactive) |
| Clc1cccc(Cl)c1Cn1nnc(-c2cccs2)n1 | -3.16% (inactive) |
| Cc1cc([N+](=O)[O-])c(=O)[nH]c1C | 3.71% (inactive) |
| COc1cc(/C=C(\C#N)C(=O)Nc2ccc3ccccc3c2)c([N+](=O)[O-])cc1OC | 28.5% (active) |
| Cc1ccc(C(=O)NCC(=O)OCc2nnc(-c3ccccc3)o2)cc1 | 8.37% (inactive) |
| COc1ccc(S(=O)(=O)/N=C2\C=C(NS(=O)(=O)c3ccccc3)C(=O)c3ccccc32)cc1 | 27.9% (active) |
| COC(=O)c1c(C)oc(C)c1S(=O)(=O)NCc1ccc(Cl)cc1 | 12.7% (inactive) |
| Cc1n[nH]c(=O)n1-c1ccc(Oc2ccccc2)cc1 | -7.75% (inactive) |
